Measured values: PubChem BioAssay (NCATS)
Records with an inconclusive call do not appear. Active and inactive are the calls of the source. Unless noted, calls follow the shape of the full dose curve.

Experiments:
[1] = qHTS for Inhibitors of the Functional Ribonucleoprotein Complex (vRNP) of Lassa (LASV) Arenavirus: LASV Primary Screen - GLuc reporter signal (AID 1347082; calls by dose curve; tested in HEK293 reporter line; also: nearly all actives have a fitted effect of over 60% in size)
[2] = qHTS for Inhibitors of the Functional Ribonucleoprotein Complex (vRNP) of Lassa (LASV) Arenavirus: Viability assay - alamar blue signal for LASV Primary Screen (AID 1347083; calls by dose curve; tested in HEK293 reporter line; also: nearly all actives have a fitted effect of over 80% in size)
[3] = qHTS for Inhibitors of the Functional Ribonucleoprotein Complex (vRNP) of Lymphocytic Choriomeningitis Arenaviruses (LCMV): Viability assay - alamar blue signal for LCMV Primary Screen (AID 1347085; calls by dose curve; tested in HEK293 reporter line; also: nearly all actives have a fitted effect of over 80% in size)
[4] = biological target: Nucleoprotein (Lymphocytic choriomeningitis virus (strain Armstrong)) (UniProt P09992); assay: qHTS for Inhibitors of the Functional Ribonucleoprotein Complex (vRNP) of Lymphocytic Choriomeningitis Arenaviruses (LCMV): LCMV Primary Screen - GLuc reporter signal (AID 1347086); also: nearly all actives have a fitted effect of over 70% in size

Measured: Potency
Also: series mostly up to about 57 µM.

Chain of Nucleoprotein (Lymphocytic choriomeningitis virus (strain Armstrong)) (P09992 whole entry, looked up): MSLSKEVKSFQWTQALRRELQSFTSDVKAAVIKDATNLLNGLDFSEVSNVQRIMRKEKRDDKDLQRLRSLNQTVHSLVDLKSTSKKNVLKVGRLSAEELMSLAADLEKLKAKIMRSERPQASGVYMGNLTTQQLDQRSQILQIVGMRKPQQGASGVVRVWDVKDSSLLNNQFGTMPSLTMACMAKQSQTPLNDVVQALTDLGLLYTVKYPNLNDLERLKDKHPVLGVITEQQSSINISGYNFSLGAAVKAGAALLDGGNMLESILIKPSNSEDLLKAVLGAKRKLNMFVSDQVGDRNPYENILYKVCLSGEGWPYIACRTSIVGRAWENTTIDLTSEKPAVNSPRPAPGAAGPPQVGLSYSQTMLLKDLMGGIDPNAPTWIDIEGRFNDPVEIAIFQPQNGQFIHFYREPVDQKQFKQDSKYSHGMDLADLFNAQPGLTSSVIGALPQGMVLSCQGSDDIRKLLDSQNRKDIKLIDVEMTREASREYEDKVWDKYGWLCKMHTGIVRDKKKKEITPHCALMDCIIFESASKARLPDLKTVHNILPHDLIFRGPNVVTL

CC(=O)O[C@@H]1[C@H]2CC[C@@H]3[C@]1(C[C@@H](OC(C)=O)[C@@]1(O)C([C@@H]4O[C@@H]4C1(C)C)[C@]3(C)O)C[C@@]2(C)O (stereo not given in full)
inactive: all assays above

N[C@H](C(=O)O)c1ccc(O)c(C(=O)O)c1
inactive: all assays above

C[C@]12CC[C@@H](O)CC1=CC(=O)C1C2CC[C@]2(C)C(=O)[C@H](O)CC12 (stereo not given in full)
inactive: all assays above

COc1cc2c(O)c3c(c(-c4ccc5c(c4)OCO5)c2cc1OC)C(=O)OC3
inactive: all assays above

C/C(=N/N=C(\C)c1ccccc1O)c1ccccc1O
inactive: all assays above

CC(=O)OC1C(OC(C)=O)C2C(C)CC3OC(=O)C(C)C3CC2(C)C1OC(C)=O (stereo not given)
inactive: all assays above

COc1ccc(-c2oc3ccccc3c(=O)c2O)cc1
inactive: all assays above

CCN1CC2(COC(=O)c3ccccc3N)CCC(OC)C34C5CC6C(OC)CC(O)(C5C6OC)C(O)(C(OC)C23)C14 (stereo not given)
inactive: all assays above

CC1=CC2OC3CC4OC(=O)C=CC=CC(C(C)O)OCC(O)C(C)CC(=O)OCC2(CC1O)C4(C)C31CO1 (stereo not given)
inactive: all assays above

O=C(O)c1ccco1
inactive: all assays above

CSc1nc(N)c2ncn([C@@H]3O[C@H](COP(=O)(O)OP(=O)(O)OP(=O)(O)O)[C@@H](O)[C@H]3O)c2n1
inactive: all assays above

CC1(C)C2=CCCC(C)(C)[C@]23CC[C@H]1C3
inactive: all assays above

COc1ccc2ccc(=O)oc2c1CC(=O)C(C)C
inactive: all assays above

C=C(C)[C@]12C[C@@H](C)[C@@]34O[C@](Cc5ccccc5)(O[C@@H]1[C@@H]3C=C(COC(=O)Cc1ccc(O)c(OC)c1)C[C@]1(O)C(=O)C(C)=C[C@@H]41)O2
inactive: all assays above

CCCCC/C=C/CC(=O)OC
inactive: all assays above

CCC(=O)O[C@]1(C(=O)CO)CC[C@H]2[C@@H]3CCC4=CC(=O)CC[C@]4(C)[C@@H]3CC[C@@]21C
inactive: all assays above

C=C1CC23C[C@H]4[C@@H]5[C@@]6(C)C[C@H](OC(=O)c7ccccc7)[C@@H](OC(C)=O)[C@]57[C@@H]2[C@@H](OC(C)=O)[C@H]1[C@@H](O)[C@H]3[C@H]7N4C6
inactive: all assays above

CC1OC(OC2C(CO)OC(OCC3OC(OC(=O)[C@@]45CCC(C)(C)C[C@@H]4C4=CC[C@@H]6[C@@]7(C)CCC(OC8OCC(O)C(O)C8OC8OC(C)C(O)C(O)C8O)[C@@](C)(CO)C7CC[C@@]6(C)[C@]4(C)CC5)C(O)C(O)C3O)C(O)C2O)C(O)C(O)C1O (stereo not given in full)
inactive: all assays above

C[C@]12CCC3C(CC[C@H]4C[C@H](O)CC[C@]34C)C1C[C@H](O)[C@@H]2O (stereo not given in full)
inactive: all assays above

CCCCCCCCCCCC
inactive: all assays above

CC(O)[C@H]1CC[C@H]2[C@@H]3CC[C@H]4C[C@@H](O)CC[C@]4(C)[C@H]3C(=O)C[C@]12C (stereo not given in full)
inactive: all assays above

COc1cc(=O)n(C)c2c(OCC3OC(C)(C)OC3(C)C)cccc12 (stereo not given)
inactive: all assays above

CC1(C)O[C@@H]1COc1c2ccoc2cc2oc(=O)ccc12
inactive: all assays above

C=C[C@]1(C)Cc2occ(C)c2C[C@H]1C(=C)C(=O)O
inactive: all assays above

OC[C@H]1O[C@@H](O[C@@H]2OC=C[C@H]3[C@H](O)[C@@H]4O[C@]4(CO)[C@@H]23)[C@H](O)[C@@H](O)[C@@H]1O
inactive: all assays above

CCOC(=O)/C=C/c1ccccc1
inactive: all assays above

COc1c2c(c(C)c3c1C(=O)OC3)O[C@@]1(C)CC[C@@]3(O)C(C)(C)OC(=O)CC[C@]3(C)[C@H]1C2
inactive: all assays above

CC12CCC3C(CCC4CC(O)CCC43C)C1CC(O)C2 (stereo not given)
inactive: all assays above

C=C[C@]1(C)C=C2C(=O)[C@@]3(O)OC(=O)[C@@]4(CCCC(C)(C)[C@H]34)[C@@]2(O)CC1
inactive: all assays above

CC(=O)c1c(O)cc(O)cc1O
inactive: all assays above
